The nature of test [1]: Quantitative High-Throughput drug screen in 47 multiple myeloma cell lines against the NCATS MIPE library collection: XG6_PLB cell viability assay (AID 1919865). Also: nearly all actives have a fitted effect of over 40% in size. In a few lines: (§1)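 Cells were exposed to library compounds for 48 hours, after which ATP was measured by CellTiter-Glo. Signal was taken as median relative luminescence units.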
The nature of test [2]: Quantitative High-Throughput drug screen in 47 multiple myeloma cell lines against the NCATS MIPE library collection: UTMC2_PLB cell viability assay (AID 1919868). Also: nearly all actives have a fitted effect of over 55% in size. The following applies: CellTiter-Glo ATP luminescence, 48 h; viability (% of DMSO control): at 45.8 µM (top of the series). Summed up:
as §1
A general note: Cellular ATP, detected with luciferase, serves as a proxy for viable cell number.

The nature of test [3]: Quantitative High-Throughput drug screen in 47 multiple myeloma cell lines against the NCATS MIPE library collection: PE2_PLB cell viability assay (AID 1919869). Also: nearly all actives have a fitted effect of over 35% in size. Summed up:
as §1

Test [4] can be described thus: Quantitative High-Throughput drug screen in 47 multiple myeloma cell lines against the NCATS MIPE library collection: RPMI8226_ATCC cell viability assay (AID 1919871). Also: nearly all actives have a fitted effect of over 30% in size. In a few lines: as §1
A short description of test [5]: Quantitative High-Throughput drug screen in 47 multiple myeloma cell lines against the NCATS MIPE library collection: OPM2_DSMZ cell viability assay (AID 1919872). Also: nearly all actives have a fitted effect of over 30% in size. Summed up: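 Relative luminescence from CellTiter-Glo served as the viability signal, referenced to DMSO-treated (100%) and cell-free medium (0%) controls. Treatment lasted 48 hours at 37C with 500 cells per well.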

The nature of test [6]: Quantitative High-Throughput drug screen in 47 multiple myeloma cell lines against the NCATS MIPE library collection: VP6_DJ cell viability assay (AID 1919867). Also: nearly all actives have a fitted effect of over 40% in size. In a few lines: as §1
Test [7] in a line: Quantitative High-Throughput drug screen in 47 multiple myeloma cell lines against the NCATS MIPE library collection: KMS11_JCRBsus cell viability assay (AID 1919873). Also: nearly all actives have a fitted effect of over 50% in size. Summed up: as §1
A short description of test [8]: Quantitative High-Throughput drug screen in 47 multiple myeloma cell lines against the NCATS MIPE library collection: XG1_PLB cell viability assay (AID 1919866). Also: nearly all actives have a fitted effect of over 35% in size. Summed up:
as §1

Test [9] in a line: Quantitative High-Throughput drug screen in 47 multiple myeloma cell lines against the NCATS MIPE library collection: PCM6_Riken cell viability assay (AID 1919870). Also: nearly all actives have a fitted effect of over 30% in size. In a few lines: as §1
Test [10] can be described thus: Quantitative High-Throughput drug screen in 47 multiple myeloma cell lines against the NCATS MIPE library collection: KMS28BM_JCRB cell viability assay (AID 1919874). Also: nearly all actives have a fitted effect of over 35% in size. Summed up:
as §1

From PubChem BioAssay (NCATS) come the findings set out here.

Records with an inconclusive call do not appear. Active and inactive are the calls of the source. Calls follow the shape of the dose curve; as a rule, active = well fitted cell-killing curve with a large enough effect; inconclusive = small, poorly fitted or top-dose-only effect, or effect the other way; inactive = no such curve, though single readings can be large or run the other way.
Potency is read from the fitted curve at half-maximal effect.

Consider `CS(=O)c1ccc(-c2nc(-c3ccc(F)cc3)c(-c3ccncc3)[nH]2)cc1` (stereo not drawn), for which the Potency is 42.9 µM (active) in test [1], 34 µM (active) in [2] and 30.3 µM (active) in test [3].

Consider `CN(C)C1CCN(C(=O)c2ccc(NC(=O)Nc3nc(N4CCOCC4)nc(N4CCOCC4)n3)cc2)CC1`, for which the figures for the Potency in test [4] and in [5] were 0.0093 µM (active) and 0.0209 µM (active), respectively.

On to `CC(C)(C)Cn1c(N)nc2ccc(-c3[nH]c(C(C)(C)C)nc3-c3ccc(F)cc3)nc21`, for which the Potency in [1] is 14.8 µM (active); in [6], 16.6 µM (active); in test [3] it was 20.9 µM (active). The Potency result in [7] was “inactive”.

For `O=C(O)c1cc(O)c2c(c1)C(=O)c1cccc(O)c1C2=O`, the Potency result in [1], in test [8], in [3], in test [9], in [5] and in [7] was “inactive” each time. Also, the Potency result in test [10] was “inactive”. Also, in [4], the Potency was 42.9 µM (active).

Regarding `COc1ccc(-c2nc(N3CCOCC3)c3sc(CN(C)c4ncc(C(=O)NO)cn4)cc3n2)cn1`, the Potency result in test [6], in test [7] and in [10] was “inactive” in each case. Further, the Potency is 0.001 µM (active) in test [3] and 0.0021 µM (active) in test [5].

As to `O=C(Nc1cccc(Br)c1)c1cccc(S(=O)(=O)N2CCCCCC2)c1`, the Potency in test [1] was 14.8 µM (active); in test [8] it was 16.6 µM (active); in [7], 18.7 µM (active).

Take `CC[C@@H]1C=C(C)C[C@H](C)C[C@H](OC)[C@H]2O[C@@](O)(C(=O)C(=O)N3CCCC[C@@H]3C(=O)O[C@H](C(C)=C[C@@H]3CC[C@H](Cl)[C@H](OC)C3)[C@H](C)[C@@H](O)CC1=O)[C@H](C)C[C@H]2OC`: the Potency in test [8] was 14.8 µM (active); in test [3], 20.9 µM (active); in test [4], 18.7 µM (active). Further, the Potency result in test [5] was “inactive”.

For the molecule `CNC(=O)c1ccc2cc(C3(O)CCn4cncc43)ccc2c1` (stereo not drawn), the Potency result in test [3], in test [9], in test [4], in [5], in [7] and in test [10] was “inactive” in each case.

In the case of `COc1ccc(Cc2nccc3cc(OC)c(OC)cc23)cc1OC`, the Potency in test [1] is 13.2 µM (active); in [8], 14.8 µM (active); in test [5], 11.8 µM (active); in [7], 18.7 µM (active); in [10], 20.9 µM (active). For the same molecule, the Potency result in test [2] and in test [4] was “inactive” each time.

As to `CO[C@@H](C(=O)N1Cc2[nH]nc(NC(=O)c3ccc(N4CCN(C)CC4)cc3)c2C1)c1ccccc1`, the Potency in test [1] was 20.9 µM (active); in [2] it was 0.0332 µM (active); in [3] it was 20.9 µM (active); in test [9], 26.4 µM (active); in test [10], 1.66 µM (active).

On to `CC(C)[C@H](CO)Nc1nc(Nc2ccc(C(=O)O)c(Cl)c2)c2ncn(C(C)C)c2n1`, for which the Potency in [3] is 23.5 µM (active).

As to `COc1ccc(-c2coc3cc(O)cc(O)c3c2=O)cc1`, the Potency entry in [8], in [9], in test [4], in [5], in [7] and in test [10] was “inactive” throughout.

Take `CON=C(C(=O)N[C@@H]1C(=O)N2C(C(=O)OCOC(=O)C(C)(C)C)=C(C=Cc3scnc3C)CS[C@H]12)c1csc(N)n1`: the values for the Potency in [1], in test [3] and in test [9] were 26.4 µM (active), 18.7 µM (active) and 20.9 µM (active), respectively. In addition, the Potency result in [4], in test [5], in test [7] and in [10] was “inactive” in each case.

On to `COc1cccc2c1CCCC2CCCN1CCN(C2CCCCC2)CC1` (stereo not drawn), for which the Potency is 23.5 µM (active) in [1]; 16.6 µM (active) in test [6]; 16.6 µM (active) in test [2]; 23.5 µM (active) in [3]; 13.2 µM (active) in test [9]; 14.8 µM (active) in [4]. Further, the Potency in [7] and in [10] was 18.7 µM (active) in each case.

As for `O=C(O)c1c(Cl)c(Cl)c(Cl)c(Cl)c1-c1c2cc(I)c(=O)c(I)c-2oc2c(I)c(O)c(I)cc12`, the Potency in test [8] was 5.9 µM (active); in test [3], 6.62 µM (active); in test [9], 6.62 µM (active); in [4], 9.35 µM (active); in test [7] it was 6.62 µM (active). In test [2], the Potency result is “inactive”.

With `O=c1ccn([C@@H]2O[C@H](CO)[C@H](O)[C@H]2O)c(=O)[nH]1`, the Potency result in test [1], in test [3], in test [9] and in test [10] was “inactive” throughout.

`c1cc(-c2sc(-c3ccncc3)c(-c3ccncc3)c2-c2ccncc2)ccn1`: the Potency is 9.35 µM (active) in [6] and 14.8 µM (active) in [3]. Besides, the Potency result in test [4], in test [5], in test [7] and in [10] was “inactive” each time.

As for `COC(=O)C1=CO[C@@H](O)[C@@H]2C(CO)=CC[C@@H]12`, the Potency in test [3] and in test [4] was 20.9 µM (active) each time.

For the molecule `COc1cc(N2CCC(N3CCN(C)CC3)CC2)ccc1Nc1ncc(Cl)c(Nc2ccccc2S(=O)(=O)C(C)C)n1`, in test [2], the Potency result is “inactive”.

Take `Clc1ccc(COC(Cn2ccnc2)c2ccc(Cl)cc2Cl)cc1` (stereo not drawn): the Potency in test [8] is 18.7 µM (active); in test [6], 20.9 µM (active); in [9] it was 20.9 µM (active). Also, the Potency result in [5] is “inactive”.

For `Nc1ncnc2c1ncn2[C@@H]1O[C@@H](CO)[C@H](O)[C@H]1O`, the Potency result in [1], in [8], in [3], in test [4], in [5] and in test [7] was “inactive” throughout.

Turning to `O=C(N[C@@H](c1ccccc1)[C@@H]1CCCCN1)c1cccc(C(F)(F)F)c1Cl`, the Potency in test [8] is 23.5 µM (active); in test [9], 23.5 µM (active); in test [4], 1.66 µM (active). Moreover, the Potency result in test [2], in test [7] and in test [10] was “inactive” throughout.

With `COc1ccc2c(Oc3ccc(NC(=O)c4c(C)n(CC(C)(C)O)n(-c5ccccc5)c4=O)cc3F)ccnc2c1`, the Potency in [1] is 20.9 µM (active); in [8], 14.8 µM (active); in test [4], 23.5 µM (active).

`NC(=O)c1cccc2[nH]c(-c3ccc([C@H]4CCCN4)cc3F)nc12`: the Potency in test [8] was 8.33 µM (active); in test [6], 14.8 µM (active); in test [3] it was 16.6 µM (active). The Potency result in [2], in test [4], in [5], in [7] and in [10] was “inactive” in each case.

Turning to `CCc1ccc(C=C2SC(=S)NC2=O)cc1`, the Potency entry in test [4], in test [5] and in test [10] was “inactive” in each case.

As to `C[N+]1(C)[C@@H]2CC(OC(=O)[C@H](CO)c3ccccc3)C[C@H]1[C@H]1O[C@@H]12` (stereo partly drawn), the Potency in test [1] was 23.5 µM (active). Besides, the Potency entry in test [2], in test [9], in [4], in test [5], in [7] and in test [10] was “inactive” in each case.

Consider `NC(=O)c1cccc(-c2cc(Nc3ccc(OC(F)(F)F)cc3)ncn2)c1`, for which the Potency in test [1] is 16.6 µM (active); in test [3], 18.7 µM (active); in test [5] it was 16.6 µM (active); in [7] it was 29.6 µM (active). Besides, the Potency result in test [4] is “inactive”.

With `CCCCCCCCCCCC1=C(O)C(=O)C=C(O)C1=O`, the Potency is 0.372 µM (active) in [1], 2.64 µM (active) in test [6] and 7.43 µM (active) in test [5].
